Data as given in PubChem BioAssay (NCATS).
Values joined by “and” are separate entries in the source; they are usually repeats but may differ in a detail not shown here. Equal values may be shown once. Records with an inconclusive call do not appear. A call without a number means that no potency is given here. Active and inactive are the calls of the source. The call rests on the fitted dose curve; in most records, active means well fitted curve in the direction sought with a large enough effect; inconclusive means small, poorly fitted or top-dose-only effect, or another doubt; inactive means no such curve, though single readings can be large; an effect the other way counts as inactive or inconclusive.

Experiments:
[1] = NS1 protein of Zika virus - qHTS assay to identify small molecule inhibitors in human HEK 293 cells (AID 1347053); conditions: HEK293 ZIKV MR766 infection, NS1 TR-FRET, 24 h; series mostly up to 46.1 µM; further: nearly all actives have a fitted effect of over 55% in size
Procedure, shortened: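 In this cell-based screen, HEK 293 cultures received compound for one hour before Zika MR766 at MOI = 0.5. NS1 was quantified 24 hours later by TR-FRET, normalized to virus-free wells and infected wells.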

[2] = qHTS of pediatric cancer cell lines to identify multiple opportunities for drug repurposing: Primary screen for TC32 cells (AID 1347089); conditions: TC32 Ewing sarcoma viability, CellTiter-Glo luminescence, 48 h; series mostly up to 45.8 µM; further: nearly all actives have a fitted effect of over 60% in size
Procedure, shortened: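 TC32 cells, 500-1,000/well in growth medium, compound-treated 48 h at 37 °C; viability from CellTiter-Glo luminescence. Primary screen: MIPE 11-point (0.78 nM–46 µM final), NPC 8-point (0.59 nM–46 µM final); confirmatory at 11-point dilutions.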

[3] = qHTS of pediatric cancer cell lines to identify multiple opportunities for drug repurposing: Primary screen for SJ-GBM2 cells (AID 1347091); conditions: SJ-GBM2 viability, CellTiter-Glo luminescence, 48 h; series mostly up to 46 µM
Procedure, shortened: (§1)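 Eight- or eleven-point concentration series, 48 h treatment at 37 degrees C in growth media; readout CellTiter-Glo luminescence. Potency and efficacy were taken from the concentration-response curves.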

[4] = qHTS of pediatric cancer cell lines to identify multiple opportunities for drug repurposing: Primary screen for DAOY cells (AID 1347090); conditions: DAOY medulloblastoma viability, CellTiter-Glo luminescence, 48 h; series mostly up to 46 µM; further: nearly all actives have a fitted effect of over 55% in size
Procedure, shortened: as §1
Potency means the concentration at half of the fitted maximal effect.

| Structure (SMILES) | Potency [1] | Potency [2] | Potency [3] | Potency [4] |
| --- | --- | --- | --- | --- |
| O=C1[C@H](Cc2ccc(O)cc2)N2C(=O)CCN(C(=O)NCc3ccccc3)[C@H]2CN1Cc1cccc2ccccc12 | 9.35 µM (active) | 11.7 µM (active) | 10.5 µM (active) |  |
| C[C@H](NC(=O)Cc1cc(F)cc(F)c1)C(=O)N[C@@H]1C(=O)N(C)c2ccccc2-c2ccccc21 | inactive | inactive | inactive | 11.8 µM (active) |
| Cc1c(CCOc2ccc(C(=O)O)cc2)c2cc(Cl)ccc2n1C(c1ccccc1)c1ccccc1 | inactive | inactive | inactive |  |
| CCc1ccc(CCOc2ccc(CC3SC(=O)NC3=O)cc2)nc1 (configuration not stated) | inactive | inactive | inactive | inactive |
| Cc1ccnc(NS(=O)(=O)c2ccc(NC(=O)Nc3ccc(S(=O)(=O)Nc4nccc(C)n4)cc3)cc2)n1 | inactive | inactive | 16.6 µM (active) | inactive |
| COc1ccc2nc(S(=O)Cc3ncc(C)c(OC)c3C)[nH]c2c1 (configuration not stated) | inactive | inactive | inactive | inactive |
| Fc1ccc(Cl)cc1-c1nc(Nc2ccncc2)c2nccnc2n1 | inactive | inactive | inactive | inactive |
| CN[C@@H](C)C(=O)N[C@H]1CCCC[C@H]2CC[C@@H](C(=O)N[C@@H](c3ccccc3)c3cn(CCCCc4ccc(CCCCn5cc([C@@H](NC(=O)[C@@H]6CC[C@@H]7CCCC[C@H](NC(=O)[C@H](C)NC)C(=O)N76)c6ccccc6)nn5)cc4)nn3)N2C1=O | inactive | inactive | inactive |  |
| N#CC[C@H](C1CCCC1)n1cc(-c2ncnc3[nH]ccc23)cn1 | inactive | inactive | inactive |  |
| COc1ccc(CC2=NN3C([C@@H](CCc4ccccc4)[C@@H](C)O)=NC(C)C3C(=O)N2)cc1OC (some centres not stated) | inactive | inactive | inactive |  |
| CN(C)C(=O)c1ccc(S(=O)(=O)c2ccc(NC(=O)[C@@](C)(O)C(F)(F)F)c(Cl)c2)cc1 | inactive | inactive | inactive | 18.7 µM (active) |
| CCN(CC)CCCC(C)Nc1nc(C)cc(Nc2ccc3nc(C)cc(N)c3c2)n1 (configuration not stated) | inactive | inactive | inactive | inactive |
| O=C(O)[C@@H](c1ccc(OCc2ccc3ccccc3n2)cc1)C1CCCC1 | inactive | inactive | inactive | inactive |
| COc1ccc(-c2oc3cc(OC)ccc3c2C(=O)c2ccc(C#N)cc2)cc1 | inactive | inactive | 1.18 µM (active) |  |
| CC(C=CC1=C(C)CCCC1(C)C)=CC=CC(C)=CC(=O)O | inactive | inactive | inactive | 7.43 µM (active) |
| Clc1ccc(Nc2nnc(Cc3ccncc3)c3ccccc23)cc1 | inactive | inactive | inactive |  |
| COc1ccc(COc2cc3oc(=O)c4cc(C(C)O)ccc4c3cc2OC)cc1 (configuration not stated) | inactive | inactive | 10.5 µM (active) |  |
| COc1cc2c(cc1OC)CN(CCc1ccc(NC(=O)c3cccc4c(=O)c5cccc(OC)c5[nH]c34)cc1)CC2 | inactive | inactive | inactive |  |
| Cc1c(C)c2c(c(C)c1O)CCC(C)(COc1ccc(CC3SC(=O)NC3=O)cc1)O2 (configuration not stated) | inactive | inactive | inactive | inactive |
| Cc1csc(NC(=O)c2sc3nc4c(c(C(F)(F)F)c3c2N)CCC4)n1 | inactive | inactive | inactive | 23.5 µM (active) |
| COc1ccc(-c2ccc3c(N4CCOCC4)nc(N4C[C@@H](C)O[C@@H](C)C4)nc3n2)cc1CO |  |  | 0.296 µM (active) |  |
| S=C(NCc1ccc2c(c1)OCO2)N1CCN(c2ncnc3c2oc2ccccc23)CC1 |  | inactive | inactive | 2.15 µM (active) |
| CN(C)c1ccc(Nc2nc(N)n(C(=O)c3c(F)cccc3F)n2)cc1 | inactive |  | 16.6 µM (active) |  |
| CN(C)c1ccc(C2Nc3ccc4ccccc4c3C3=C2C(=O)CC(C)(C)C3)cc1Br (configuration not stated) |  | inactive |  | inactive |
| COc1ccc(-c2c(-c3ccc(O)cc3O)n[nH]c2C)cc1 |  | inactive |  |  |
| CC1(C)Cc2c(-c3ccccc3)c(-c3ccc(Cl)cc3)c(CC(=O)O)n2C1 |  | inactive |  |  |
| Cc1cc(-c2ccc(CC(=O)Nc3ccc(-c4cccnc4)cc3)cc2)ccn1 |  | inactive |  |  |
| CCC(C)(C)C(=O)O[C@H]1C[C@@H](C)C=C2C=C[C@H](C)[C@H](CC[C@@H]3C[C@@H](O)CC(=O)O3)[C@H]21 | inactive |  |  | 6.68 µM (active) and 5.9 µM (active) |
| COc1nc(-c2ccc3c(c2)OCO3)n(-c2ccc(NC(=O)CSc3ccccc3)cc2)n1 | inactive | inactive | inactive |  |
